Experimental data: PubChem BioAssay (EPA / NIEHS)
Several values for one entry are separate records, joined by “and”; a condition that tells them apart may be missing. Equal entries are not always repeated. Inconclusive results are not listed. Activity calls are given as the source filed them. How the source made its calls, unless noted: active means hit-call score of the fitted dose curve at least 0.9, where 1 is the maximum; inactive means score below 0.9.

Tests used:
[1] = molecular target: Retinoic acid receptor RXR-alpha (Homo sapiens) (UniProt P19793); experiment: ATG_RXRa_TRANS: Attagene TRANS-FACTORIAL HepG2 Assay for human Retinoid X Receptor alpha (RXRa) (AID 2283012; active means hit-call score of the fitted dose curve at least 0.9, where 1 is the maximum)
Retinoic acid receptor RXR-alpha (Homo sapiens), sequence (P19793 whole entry, looked up, the tested form may be a part): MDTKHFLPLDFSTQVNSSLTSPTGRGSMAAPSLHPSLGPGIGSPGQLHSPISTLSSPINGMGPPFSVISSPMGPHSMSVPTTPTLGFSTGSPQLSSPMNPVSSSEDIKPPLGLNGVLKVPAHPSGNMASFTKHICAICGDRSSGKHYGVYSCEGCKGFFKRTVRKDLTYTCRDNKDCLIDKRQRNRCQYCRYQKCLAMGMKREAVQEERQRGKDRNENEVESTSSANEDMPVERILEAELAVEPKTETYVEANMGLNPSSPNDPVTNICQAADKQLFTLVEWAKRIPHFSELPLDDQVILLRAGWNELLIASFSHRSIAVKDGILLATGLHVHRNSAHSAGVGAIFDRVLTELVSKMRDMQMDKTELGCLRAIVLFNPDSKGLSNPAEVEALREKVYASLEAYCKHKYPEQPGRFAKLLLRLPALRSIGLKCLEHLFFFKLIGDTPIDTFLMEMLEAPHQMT
In short: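 Transient transfection of human HepG2 with multiple GAL4-UAS reporter constructs; 24 h compound exposure; total RNA isolated, reverse-transcribed, PCR-amplified, 6-FAM labelled, HpaI-cut, resolved by capillary electrophoresis. Positive-direction fit versus DMSO.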

[2] = molecular target: human Retinoid X Receptor beta (RXRb), RXRB (gene 6257) (UniProt P28702); experiment: ATG_RXRb_TRANS: Attagene TRANS-FACTORIAL HepG2 Assay for human Retinoid X Receptor beta (RXRb) (AID 2283013; active means hit-call score of the fitted dose curve at least 0.9, where 1 is the maximum)
human Retinoid X Receptor beta (RXRb), RXRB (gene 6257), sequence (P28702 whole entry, looked up, the tested form may be a part): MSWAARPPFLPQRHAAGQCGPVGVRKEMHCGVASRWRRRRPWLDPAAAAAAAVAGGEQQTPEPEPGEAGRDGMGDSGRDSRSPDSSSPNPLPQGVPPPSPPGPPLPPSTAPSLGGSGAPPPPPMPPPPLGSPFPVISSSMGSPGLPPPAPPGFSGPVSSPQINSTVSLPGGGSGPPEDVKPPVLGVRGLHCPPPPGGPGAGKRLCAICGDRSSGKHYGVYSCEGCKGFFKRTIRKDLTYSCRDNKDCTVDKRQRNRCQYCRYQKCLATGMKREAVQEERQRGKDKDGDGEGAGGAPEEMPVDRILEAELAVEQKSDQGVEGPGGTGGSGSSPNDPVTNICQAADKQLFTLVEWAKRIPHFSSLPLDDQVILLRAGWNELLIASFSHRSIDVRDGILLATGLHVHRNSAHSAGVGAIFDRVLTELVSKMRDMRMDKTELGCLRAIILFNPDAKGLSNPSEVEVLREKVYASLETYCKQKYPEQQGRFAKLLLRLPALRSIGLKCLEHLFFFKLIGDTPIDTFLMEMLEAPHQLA
In short: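 Transfect HepG2 with GAL4-UAS multi-reporter constructs (chimeric NR-Gal4, TRANS format); dose compound 24 h; isolate RNA, RT-PCR, FAM primer extension, HpaI digest; quantify by capillary electrophoresis; positive direction vs DMSO.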

[3] = read-out: E-selectin (Homo sapiens) (UniProt P16581); experiment: BSK_3C_Eselectin: BioMAP Diversity Plus: 3C Assay for Eselectin Biomarker Activity (AID 2283015); settings: primary human endothelial cells (HUVEC); actives raise or lower the signal
In short: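 Primary human umbilical vein endothelial cells (3C system), read 24 h after compound addition; E-selectin measured by ELISA. Bidirectional curve fitting against DMSO baseline; cytotoxicity by parallel SRB total-protein staining.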

[4] = read-out: Interleukin-1 alpha (IL1a), IL1A (gene 3552); experiment: BSK_BE3C_IL1a: BioMAP Diversity Plus: BE3C Assay for Interleukin-1 alpha (IL1a) Biomarker Activity (AID 2283016); settings: primary human bronchial epithelial cells; actives raise or lower the signal
In short: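 BE3C primary human bronchial epithelium; cpd 24 h; IL-1a by ELISA; bidirectional fit vs DMSO; parallel SRB (0.1% SRB, 10% TCA fix, 560 nm) for cytotoxicity.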

[5] = read-out: Monocyte Chemoattractant Protein-1 (MCP1), CCL2 (gene 6347); experiment: BSK_3C_MCP1: BioMAP Diversity Plus: 3C Assay for Monocyte Chemoattractant Protein-1 (MCP1) Biomarker Activity (AID 2283017); settings: primary human endothelial cells (HUVEC); actives raise or lower the signal
In short: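 Human umbilical vein endothelial cells (3C system) exposed to chemicals for 24 h; MCP-1 quantified by ELISA against the DMSO baseline with bidirectional fitting, and parallel SRB staining used to assess cytotoxicity.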

[6] = read-out: Monocyte Chemoattractant Protein-1 (MCP1), CCL2 (gene 6347); experiment: BSK_4H_MCP1: BioMAP Diversity Plus: 4H Assay for Monocyte Chemoattractant Protein-1 (MCP1) Biomarker Activity (AID 2283018); settings: primary human endothelial cells (HUVEC); actives raise or lower the signal
In short: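 ELISA read-out of MCP-1 from human vascular endothelial primary cells taken at 24 hours after compound exposure. Activity was fitted in both directions relative to DMSO, which served as negative control.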

[7] = read-out: Human Leukocyte Antigen - DR isotype (HLADR), HLA-DRA (gene 3122); experiment: BSK_3C_HLADR: BioMAP Diversity Plus: 3C Assay for Human Leukocyte Antigen - DR isotype (HLADR) Biomarker Activity (AID 2283019); settings: primary human endothelial cells (HUVEC); actives raise or lower the signal
In short: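 HUVEC monoculture, HLA-DR measured by ELISA 24 h after chemical dosing. Fitted bidirectionally against DMSO baseline; parallel SRB staining assessed cytotoxicity, with 3C proliferation read by SRB at 48 h.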

[8] = read-out: Interleukin-8 (IL8), CXCL8 (gene 3576); experiment: BSK_3C_IL8: BioMAP Diversity Plus: 3C Assay for Interleukin-8 (IL8) Biomarker Activity (AID 2283020); settings: primary human endothelial cells (HUVEC); actives raise or lower the signal
In short: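 ELISA read-out of IL-8 from human umbilical vein endothelium, measured 24 h after chemical dosing. Activity is expressed relative to DMSO negative control, with both increases and decreases fitted.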

[9] = molecular target: human Vitamin D Receptor (VDR), VDR (gene 7421) (UniProt P11473); experiment: ATG_VDR_TRANS: Attagene TRANS-FACTORIAL HepG2 Assay for human Vitamin D Receptor (VDR) (AID 2283022; active means hit-call score of the fitted dose curve at least 0.9, where 1 is the maximum)
human Vitamin D Receptor (VDR), VDR (gene 7421), sequence (P11473 whole entry, looked up, the tested form may be a part): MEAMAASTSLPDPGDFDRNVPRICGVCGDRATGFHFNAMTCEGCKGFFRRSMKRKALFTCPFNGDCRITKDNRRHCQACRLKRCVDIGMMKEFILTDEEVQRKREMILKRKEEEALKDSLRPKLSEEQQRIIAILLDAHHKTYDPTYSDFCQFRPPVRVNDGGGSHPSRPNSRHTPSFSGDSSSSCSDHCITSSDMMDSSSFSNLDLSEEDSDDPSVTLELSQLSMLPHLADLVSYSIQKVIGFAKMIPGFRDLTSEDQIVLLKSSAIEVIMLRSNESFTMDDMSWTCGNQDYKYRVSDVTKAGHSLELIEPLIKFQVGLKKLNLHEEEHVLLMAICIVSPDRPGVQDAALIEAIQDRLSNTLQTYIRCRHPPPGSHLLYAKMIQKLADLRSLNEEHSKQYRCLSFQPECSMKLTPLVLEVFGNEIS
In short: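 HepG2 cells were transiently transfected with GAL4-UAS reporter units and a chimeric VDR-Gal4 construct, then dosed for 24 hours. Reporter mRNA was quantified by RT-PCR, fluorescent labeling, HpaI digestion and capillary electrophoresis; gain of signal analysed vs DMSO.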

[10] = BSK_3C_SRB: Viability Assessment in the BioMAP Diversity Plus: 3C Assay (AID 2283023); settings: primary human endothelial cells (HUVEC);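 further: fitted both ways against DMSO so a hit may be signal rise or drop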
In short: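 Human umbilical vein endothelial cells in the 3C system, treated 24 h. Total protein measured by 0.1% sulforhodamine B staining after 10% TCA fixation, read at 560 nm; bidirectional fit versus DMSO.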

[11] = BSK_3C_Vis: BioMAP Diversity Plus: 3C Assay for Morphology Visualization (AID 2283025); settings: primary human endothelial cells (HUVEC);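 further: fitted both ways so gain or loss versus DMSO counts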;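 on AC50: light microscopy image of cell morphology used as background control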
In short: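 Chemicals were added to primary human umbilical vein endothelium, cells were incubated 24 h, and morphology was then visualized by light microscopy. Gain or loss of signal was fitted bidirectionally relative to DMSO.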

[12] = read-out: Pselectin, SELP (gene 6403); experiment: BSK_4H_Pselectin: BioMAP Diversity Plus: 4H Assay for Pselectin Biomarker Activity (AID 2283026); settings: primary human endothelial cells (HUVEC); actives raise or lower the signal
In short: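 ELISA read-out of P-selectin on human umbilical vein endothelium after 24 h of dosing. Values derive from bidirectional fitting relative to DMSO. Parallel SRB protein staining flagged overt cytotoxicity.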

[13] = BSK_4H_SRB: Viability Assessment in the BioMAP Diversity Plus: 4H Assay (AID 2283027); settings: primary human endothelial cells (HUVEC);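 further: cells exposed to compound for 24 h before staining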;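 on AC50: curves fitted both ways versus DMSO so AC50 may be loss or gain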
In short: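 Absorbance at 560 nm of SRB-stained total protein served as the viability read-out in confluent primary human umbilical vein endothelium 24 h after chemical treatment. Curves were fitted bidirectionally against DMSO as negative control.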

[14] = BSK_BE3C_SRB: Viability Assessment in the BioMAP Diversity Plus: BE3C Assay (AID 2283028); settings: primary human bronchial epithelial cells;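 on AC50: fitted both ways so AC50 may mark signal gain or loss versus DMSO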
In short: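 Human bronchial epithelial primary cells in confluent culture, 24 h after chemical dosing; total protein by 0.1% SRB staining after 10% TCA fixation, read at 560 nm. Bidirectional fitting versus DMSO baseline.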

[15] = read-out: Thrombomodulin, THBD (gene 7056); experiment: BSK_3C_Thrombomodulin: BioMAP Diversity Plus: 3C Assay for Thrombomodulin Biomarker Activity (AID 2283029); settings: primary human endothelial cells (HUVEC); actives raise or lower the signal
In short: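 Read-out is ELISA of thrombomodulin on human umbilical vein endothelium 24 h after chemical dosing. Gain or loss of signal is scored relative to DMSO. Overt cytotoxicity is checked in parallel cultures by sulforhodamine B staining.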

[16] = read-out: Urokinase-type plasminogen activator receptor (uPAR), PLAUR (gene 5329); experiment: BSK_4H_uPAR: BioMAP Diversity Plus: 4H Assay for Urokinase-type plasminogen activator receptor (uPAR) Biomarker Activity (AID 2283030); settings: primary human endothelial cells (HUVEC); actives raise or lower the signal
In short: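 Human umbilical vein endothelial cells in the 4H system, 24 h after chemical dosing. Cell-surface uPAR measured by ELISA, fitted in both directions versus DMSO; cytotoxicity checked by SRB total protein in parallel cultures.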

[17] = read-out: Monokine induced gamma interferon (MIG), CXCL9 (gene 4283); experiment: BSK_3C_MIG: BioMAP Diversity Plus: 3C Assay for Monokine induced gamma interferon (MIG) Biomarker Activity (AID 2283021); settings: primary human endothelial cells (HUVEC); actives raise or lower the signal;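 on AC50: MIG protein level measured by immunoassay in the treated endothelial cultures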
In short: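 Read-out is ELISA detection of MIG on human umbilical vein endothelial cells, taken 24 h after dosing. Gain or loss of signal was scored relative to DMSO controls using bidirectional curve fitting.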

[18] = read-out: Matrix Metallopeptidase 1 (MMP1), MMP1 (gene 4312); experiment: BSK_BE3C_MMP1: BioMAP Diversity Plus: BE3C Assay for Matrix Metallopeptidase 1 (MMP1) Biomarker Activity (AID 2283024); settings: primary human bronchial epithelial cells; actives raise or lower the signal
In short: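 Human bronchial epithelial cells (BE3C system) exposed to compound for 24 h; MMP1 then quantified by ELISA. Activity was fitted in both directions relative to DMSO.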

Measured: AC50

E-selectin (Homo sapiens), sequence (P16581 whole entry, looked up): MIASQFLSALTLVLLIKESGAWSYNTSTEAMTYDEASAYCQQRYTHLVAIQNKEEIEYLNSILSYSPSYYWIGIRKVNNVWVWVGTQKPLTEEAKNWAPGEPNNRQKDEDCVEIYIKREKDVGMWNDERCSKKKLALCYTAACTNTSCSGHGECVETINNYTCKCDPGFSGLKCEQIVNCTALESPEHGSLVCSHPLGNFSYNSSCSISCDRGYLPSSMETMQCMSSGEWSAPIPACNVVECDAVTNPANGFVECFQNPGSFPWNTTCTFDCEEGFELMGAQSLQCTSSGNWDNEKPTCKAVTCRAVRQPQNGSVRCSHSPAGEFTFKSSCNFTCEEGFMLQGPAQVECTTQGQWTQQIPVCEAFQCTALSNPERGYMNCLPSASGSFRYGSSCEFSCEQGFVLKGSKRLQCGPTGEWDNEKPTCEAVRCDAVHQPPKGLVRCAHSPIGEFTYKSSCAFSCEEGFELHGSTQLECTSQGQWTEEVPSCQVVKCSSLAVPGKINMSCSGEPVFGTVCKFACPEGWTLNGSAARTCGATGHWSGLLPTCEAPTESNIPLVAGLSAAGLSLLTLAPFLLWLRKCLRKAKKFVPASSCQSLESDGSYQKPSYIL

c1ccc(C[n+]2cccc3ccccc32)cc1
not listed: [17] | [18]
inactive: all other assays above

Clc1ccccc1C(c1ccccc1)(c1ccccc1)n1ccnc1
inactive: [1] | [9]
active: [3] 30.8 µM | [4] 7.88 µM | [5] 15.9 µM | [6] 16.9 µM | [7] 15.7 µM | [8] 27.2 µM | [17] 34.5 µM | [10] 11.9 µM | [11] 14.5 µM | [12] 8.64 µM | [13] 24.9 µM | [14] 8.78 µM | [15] 8.39 µM | [16] 18.3 µM

Cc1ccc2oc(CN(Cc3ccccc3)C(=O)Nc3c(F)cc(F)cc3F)c(-c3ccc(Cl)cc3)c2c1
not listed: [7]
inactive: all other assays above

O=C=NCCCCCCN=C=O
not listed: [9] | [17]
inactive: all other assays above

COCC(C)OCC(C)OCC(C)O (stereo unspecified)
not listed: [1] | [9] | [17] | [18]
inactive: all other assays above

CCCCCCCCCCCC[N+](C)(C)C
inactive: [1] | [2] | [9]
active: [3] 1.98 µM | [4] 31.9 µM | [5] 20 µM | [6] 16.3 µM | [7] 15.2 µM | [8] 12.7 µM | [18] 18 µM | [12] 20 µM | [13] 26.9 µM | [14] 32 µM | [15] 5.28 µM | [16] 29.8 µM

CCCCCCCCOc1ccc(C(=O)c2ccccc2)c(O)c1
active: [7] 24.7 µM | [10] 28.7 µM | [15] 7.71 µM
not listed: [2] | [18]
inactive: all other assays above

CN(C)C(=O)C1(N2CCCCC2)CCN(CC[C@@]2(c3ccc(Cl)c(Cl)c3)CN(C(=O)c3ccccc3)CCO2)CC1
active: [3] 29.8 µM | [4] 29.2 µM | [5] 22.9 µM | [6] 18.9 µM | [7] 12.4 µM | [8] 24.3 µM | [17] 34.7 µM | [10] 7.1 µM | [11] 12.5 µM | [12] 15.6 µM | [13] 18.9 µM | [14] 26.6 µM | [16] 12.3 µM
inactive: [1] | [9] | [15]

CC(C)(C)c1cc(/C=C2\SC(N)=NC2=O)cc(C(C)(C)C)c1O
inactive: [1] | [2] | [4] | [14] | [15]
active: [3] 29.3 µM | [5] 30.6 µM | [6] 20 µM | [7] 27.5 µM | [8] 30.1 µM | [17] 37.1 µM | [10] 29.1 µM | [11] 16.3 µM | [12] 13.3 µM | [13] 28.7 µM | [16] 36.7 µM

CCCCCCCCCC(=O)O
active: [2] 30.2 µM and 68.3 µM
not listed: [17] | [18]
inactive: all other assays above

CCCCCc1ccc(N)cc1
active: [7] 14.5 µM | [10] 17.8 µM | [13] 11.7 µM | [16] 7.58 µM
not listed: [17]
inactive: all other assays above

O=C(Nc1ccc(Cl)cc1)Nc1ccc(Cl)c(Cl)c1
active: [5] 3.28 µM | [6] 4.31 µM | [7] 1.68 µM | [8] 1.87 µM | [10] 2.66 µM | [12] 2.6 µM | [13] 2.02 µM | [16] 1.92 µM
inactive: [1] | [2] | [3] | [4] | [17] | [11] | [14] | [15]
